Laboratory results published in PubChem BioAssay (NCATS).
Results filed as inconclusive are left out. The source made the active and inactive calls. The call rests on the fitted dose curve; in most records, active means well fitted curve in the direction sought with a large enough effect; inconclusive means small, poorly fitted or top-dose-only effect, or another doubt; inactive means no such curve, though single readings can be large; an effect the other way counts as inactive or inconclusive.

Tests used:
[1] = qHTS of pediatric cancer cell lines to identify multiple opportunities for drug repurposing: Primary screen for SK-N-MC cells (AID 1347093); further: series mostly up to about 46 µM
Procedure, shortened: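 Metabolically active cells were quantified by ATP-dependent luminescence (CellTiter-Glo, 15 min at room temperature) following 48 h treatment. Cells had been plated at 500-1,000 per well and settled for 5 h beforehand.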

[2] = qHTS of pediatric cancer cell lines to identify multiple opportunities for drug repurposing: Primary screen for BT-37 cells (AID 1347094); further: series mostly up to about 57 µM
Procedure, shortened: (§1)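 Following a 5-hour attachment period, cells at 500-1,000/well received compounds and were cultured for 48 hours. CellTiter-Glo was added and luminescence read to estimate viable, metabolically active cells.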

[3] = qHTS of pediatric cancer cell lines to identify multiple opportunities for drug repurposing: Primary screen for NB-EBc1 cells (AID 1347095)
Procedure, shortened: as §1

[4] = qHTS of pediatric cancer cell lines to identify multiple opportunities for drug repurposing: Primary screen for U-2 OS cells (AID 1347096); further: nearly all actives have a fitted effect of over 50% in size
Procedure, shortened: (§2)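 Cells (500-1,000/well) in growth media were settled 5 h at 37 degrees C, then given compounds for 48 h. Viability was read as CellTiter-Glo luminescence. Primary runs used MIPE at 11 points (0.78 nM-46 µM) and NPC at 8 points (0.59 nM-46 µM); follow-ups used 11 points.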

[5] = qHTS of pediatric cancer cell lines to identify multiple opportunities for drug repurposing: Primary screen for Saos-2 cells (AID 1347097); further: nearly all actives have a fitted effect of over 40% in size
Procedure, shortened: as §1

[6] = qHTS of pediatric cancer cell lines to identify multiple opportunities for drug repurposing: Primary screen for SK-N-SH cells (AID 1347098);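 further: DMSO served as neutral control and bortezomib at 2.3 µM as positive control; nearly all actives have a fitted effect of over 65% in size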
Procedure, shortened: (§3)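 Cells (500-1,000/well) rested 5 h, then received compounds for 48 h; metabolically active cells were measured by CellTiter-Glo luminescence. Final concentrations spanned up to 46 µM (MIPE, 11-point) or 0.59 nM-46 µM (NPC, 8-point) in primary screens, 11-point in follow-ups.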

[7] = qHTS of pediatric cancer cell lines to identify multiple opportunities for drug repurposing: Primary screen for NB1643 cells (AID 1347099); further: nearly all actives have a fitted effect of over 50% in size
Procedure, shortened: as §1

[8] = qHTS of pediatric cancer cell lines to identify multiple opportunities for drug repurposing: Primary screen for LAN-5 cells (AID 1347100)
Procedure, shortened: as §2

[9] = qHTS of pediatric cancer cell lines to identify multiple opportunities for drug repurposing: Primary screen for BT-12 cells (AID 1347101); further: nearly all actives have a fitted effect of over 25% in size
Procedure, shortened: as §3

[10] = qHTS of pediatric cancer cell lines to identify multiple opportunities for drug repurposing: Primary screen for Rh18 cells (AID 1347102); further: nearly all actives have a fitted effect of over 65% in size
Procedure, shortened: as §2

Measured: Potency

OC1(c2ccc(Cl)cc2)CCNCC1
inactive: all assays above

CC(C)C(=O)Nc1cccc(C(F)(F)F)c1
inactive: all assays above

CN1N=C(C(N)=O)CCC1=O
inactive: all assays above

O=C(O)CCCC[P+](c1ccccc1)(c1ccccc1)c1ccccc1
inactive: all assays above

O=C(O)c1ccc(OCCN2CCCCC2)cc1
inactive: all assays above

CC(=O)N[C@@H](CCC(N)=O)C(=O)O
inactive: all assays above

O=C(O)Cc1ccccc1Oc1ccc(Cl)cc1Cl
inactive: all assays above

O=C(O)[C@@H](O)[C@H](O)[C@H](O)[C@@H](O)C(=O)O
inactive: all assays above

Cn1cc(S(C)=O)c(=O)c2ccc(F)cc21 (configuration not stated)
inactive: all assays above

CC(NC(CCc1ccccc1)C(=O)O)C(=O)N1C(=O)N(C)CC1C(=O)O (configuration not stated)
inactive: all assays above

CC(C)(C)NCC(O)COc1ccccc1OCC1CCCO1 (configuration not stated)
inactive: all assays above

CCN1C(=O)c2ccccc2C1Nc1ccc(OCCN2CCCCC2)cc1 (configuration not stated)
inactive: all assays above

Cc1cc(O)c2c(O)c3c(O)cccc3cc2c1
inactive: all assays above

CCOC(=O)O[C@]1(C(=O)OCCl)CC[C@H]2[C@@H]3CCC4=CC(=O)C=C[C@]4(C)[C@H]3[C@@H](O)C[C@@]21C
inactive: all assays above

Oc1ccccc1-c1nnco1
inactive: all assays above

Cc1nc([N+](=O)[O-])cn1-c1ccc([N+](=O)[O-])cc1
inactive: all assays above

CCCCCCCCCCCCCCCCCCN(C)C
inactive: all assays above

CC(CCc1ccc2c(c1)OCO2)NN (configuration not stated)
inactive: all assays above

C[C@H]1C[C@@H]2[C@H]([C@@H](O)C[C@@]3(C)[C@H]2CC[C@]3(O)C(=O)CO)[C@@]2(C)C=CC(=O)C=C12
inactive: all assays above

CC1(C)S[C@@H]2[C@H](NC(=O)C(c3ccccc3)S(=O)(=O)O)C(=O)N2[C@H]1C(=O)O (some centres not stated)
inactive: all assays above

CCCc1ncc(C(=O)O)s1
inactive: all assays above

CC(C(=O)O)c1ccc(/C=C2\CCCCC2=O)cc1 (configuration not stated)
inactive: all assays above

C=CCOc1cc(Cl)ccc1C(=O)NCCN(CC)CC
inactive: all assays above

C[N+]1(C)CCC(OC(=O)C(O)(c2ccccc2)C2CCCC2)C1 (configuration not stated)
inactive: all assays above

O=P(O)(O)OCC(O)CO (configuration not stated)
inactive: all assays above

C=CC[N+]1([C@H]2C[C@H]3[C@@H]4CC[C@H]5C[C@H](OC(C)=O)[C@@H](N6CCCCC6)C[C@]5(C)[C@H]4CC[C@]3(C)[C@H]2OC(=O)CC)CCCCC1
inactive: all assays above

CCCCC(=O)OCC(=O)[C@H]1[C@H](C)C[C@H]2[C@@H]3C[C@H](F)C4=CC(=O)C=C[C@]4(C)[C@@]3(F)[C@@H](O)C[C@@]21C
inactive: all assays above

COc1ccc2nc(SCc3ncc(C)c(OC)c3C)[nH]c2c1
inactive: all assays above

O=C(OCC1(COC(=O)c2cccnc2)CCCC(COC(=O)c2cccnc2)(COC(=O)c2cccnc2)C1O)c1cccnc1
inactive: all assays above

OCCCc1ccccc1
inactive: all assays above

CC(=O)Nc1c(I)c(NC(C)=O)c(I)c(C(=O)O)c1I
inactive: all assays above

CCOC(=O)NNc1nncc2ccccc12
inactive: all assays above

Brc1ccccc1-c1ccccc1
inactive: all assays above

CCO[C@H](Cc1ccc(OCCc2ccc(OS(C)(=O)=O)cc2)cc1)C(=O)O
inactive: all assays above

O=C(O)CCC(=O)OC[C@@H](NC(=O)C(Cl)Cl)[C@H](O)c1ccc([N+](=O)[O-])cc1
not listed: [9]
inactive: all other assays above

O=C1CC2(CCCC2)CC(=O)N1CCNCC1COc2ccccc2O1 (configuration not stated)
inactive: all assays above

CCN1CCCC1CN (configuration not stated)
inactive: all assays above

Cc1coc2ccccc2c1=O
not listed: [9]
inactive: all other assays above

NC(=O)NC1N=C([O][Al])NC1=O (configuration not stated)
inactive: all assays above

CCOC(=O)C(O)c1ccccc1 (configuration not stated)
inactive: all assays above

N#CSCC(=O)O
inactive: all assays above

CNC[C@H](O)[C@@H](O)[C@H](O)[C@H](O)CO
inactive: all assays above

OC[C@]1(O)OC[C@@H](O)[C@H](O)[C@@H]1O
not listed: [9]
inactive: all other assays above

CCC(C(=O)NC(=O)NC(C)=O)c1ccccc1 (configuration not stated)
inactive: all assays above
